MITF primary = inhibitors of human MITF; inhibition, % at 2.6 µM; O75030; AlphaScreen MITF homodimerization, bead proximity signal; actives 0.91% (n = 650,000); in the data active = inhibition above about 50%;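 also: 0% = vehicle wells with protein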
TEAD-YAP inh = TEAD-YAP interaction inhibition; HEK-TIYL cells, TEAD-Gal4/YAP UAS-luciferase luminescence; inhibition, % at 9.12 µM; actives 1.4% (n = 640,000); AID 1259422; in the data active = inhibition above about 32%;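 also: 0% = median of test compound wells and 100% = reference inhibitor wells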
GPR151 ag = activators of human GPR151; activation, % at 11.2 µM; Q8TDV0; PathHunter beta-arrestin GPR151 cells, luminescence; actives 1% (n = 650,000); AID 1508602; in the data active = activation above about 4.9%;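 also: 0% = median of compound wells and 100% = cells with positive control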
Target sequence (Q8TDV0 whole entry, looked up): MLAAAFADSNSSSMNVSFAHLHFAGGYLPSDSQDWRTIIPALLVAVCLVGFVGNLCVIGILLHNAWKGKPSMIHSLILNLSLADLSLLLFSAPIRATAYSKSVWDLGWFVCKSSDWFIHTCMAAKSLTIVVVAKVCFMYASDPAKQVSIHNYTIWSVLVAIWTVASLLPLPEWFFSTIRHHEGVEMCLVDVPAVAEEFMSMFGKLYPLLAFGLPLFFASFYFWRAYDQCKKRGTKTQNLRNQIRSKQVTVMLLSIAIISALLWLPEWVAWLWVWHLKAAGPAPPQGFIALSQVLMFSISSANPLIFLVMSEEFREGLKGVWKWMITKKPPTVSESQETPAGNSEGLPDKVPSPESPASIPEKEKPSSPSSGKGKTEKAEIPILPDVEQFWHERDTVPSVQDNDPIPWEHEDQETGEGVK
FBW7 activator = human FBW7 E3 ligase activation, primary screen. Q969H0. AlphaScreen FBW7–phospho-cyclin E peptide binding, activator screen. normalized activity (activation), % at 26.1 µM. actives 0.13% (n = 650,000). AID 1259310; in the data active = normalized activity above about 1.9%;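 also: purified mutant Fbw7 with reduced substrate affinity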
MITF inh conf = human MITF inhibition, confirmation. shares compounds with MITF primary. AlphaScreen MITF homodimerization, biotin/His-MITF beads. inhibition, % at 2.6 µM. actives 16% (n = 4,700);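 active = inhibition above a cutoff derived from the DMSO control wells, cut at about 28% in these data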;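 also: 0% = MITF dimer wells with DMSO only; inhibitors lower the bead chemiluminescence by keeping MITF from dimerizing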
AlphaScreen DR = optically interferes with AlphaScreen signal in dose response; actives 6% (n = 480); AID 1259373; AlphaScreen optical interference counterscreen, cell-free; IC50, µM; shares compounds with MITF primary; call rule not given here
AS interf ctr = optically interferes with AlphaScreen signal; shares compounds with MITF primary; LysRS AlphaScreen counterscreen, signal interference, triplicate; inhibition, % at 2.6 µM; actives 7.6% (n = 4,700);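 active = inhibition above a cutoff derived from the DMSO control wells, cut at about 30% in these data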
Starred values were filed as active, the others as inactive. Shown are actives, neighbours in structure and some others; about 3.5% of the full set was active somewhere.

CS(=O)(=O)N1CCN(c2ccc(-c3ccccn3)nn2)CC1 was read as MITF primary 87.4*, TEAD-YAP inh -24.6, GPR151 ag -3.4, FBW7 activator -1.1, MITF inh conf 107.3* and AS interf ctr 100.6*.
For c1ccc(CN2CCN(Cc3cccc4ccccc34)CC2)nc1 the results were MITF primary 64.2*, TEAD-YAP inh 6.7, GPR151 ag 4.7, FBW7 activator 0.0, MITF inh conf 3.7 and AS interf ctr 7.4.
Screening COc1ccc(/C=C2\SC(=O)NC2=S)cc1 returned MITF primary -15.1, TEAD-YAP inh -10.9, GPR151 ag -2.0 and FBW7 activator -0.5.
`Cc1nc2ccccn2c1-c1csc(Nc2ccc(O)cc2)n1` gave MITF primary -1.3, TEAD-YAP inh 30.9, GPR151 ag 2.2 and FBW7 activator -0.1.
O=C(CCCCC(=O)Nc1ccc(F)cc1)Nc1ccc(F)cc1 was read as MITF primary 56.4*, TEAD-YAP inh 10.7, GPR151 ag -1.0, FBW7 activator 0.6, MITF inh conf 2.2 and AS interf ctr 0.7.
Cn1c(-c2cccc([N+](=O)[O-])c2)n[nH]c1=S was read as MITF primary 1.4, TEAD-YAP inh 3.3, GPR151 ag 0.5 and FBW7 activator 0.1.
`O=C(c1ccccc1)N1CCN(CC2CC3C=CC2C3)CC1` (stereo unspecified) gave MITF primary 24.0, TEAD-YAP inh -2.5, GPR151 ag 0.4 and FBW7 activator 0.0.
Screening CCCCCN(CCCCC)CC(=O)Nc1cc(C)nc2ccccc12 returned MITF primary 73.7*, TEAD-YAP inh -1.2, GPR151 ag 0.9, FBW7 activator -0.1, MITF inh conf -2.2 and AS interf ctr 2.7.
`COc1cc(C(=O)N(c2ccc(Cl)cc2)C2C=CS(=O)(=O)C2)cc(OC)c1OC` (stereo unspecified) gave MITF primary 7.7, TEAD-YAP inh 2.5, GPR151 ag 0.3 and FBW7 activator 0.1.
COc1ccc(CN2CCN(Cc3ccc(C(F)(F)F)cc3)CC2)c(OC)c1 was read as MITF primary 67.5*, TEAD-YAP inh -0.8, GPR151 ag -0.3, FBW7 activator 0.0, MITF inh conf 9.6 and AS interf ctr 12.8.
`CCOC(=O)CNS(=O)(=O)c1cc(-c2nnc(Nc3cccc(C)c3)c3ccccc23)ccc1C` gave MITF primary 79.8*, TEAD-YAP inh 2.2, GPR151 ag -0.5, FBW7 activator 0.1, MITF inh conf -3.0 and AS interf ctr 1.7.
For O=C(CNCc1ccccn1)NCc1ccc(Cl)cc1 the results were MITF primary 74.0*, TEAD-YAP inh 5.2, GPR151 ag 1.1, FBW7 activator -1.4, MITF inh conf 31.4* and AS interf ctr 100.3*.
Screening COc1ccc(CSc2nc3sc4c(c3c(=O)n2-c2ccccc2)CCN(C)C4)cc1 returned MITF primary -13.9, TEAD-YAP inh -11.1, GPR151 ag 0.6 and FBW7 activator 0.1.
COC(=O)C1=C(C)N(C)C(=O)NC1c1ccccc1OC (stereo unspecified) was read as MITF primary 11.5, TEAD-YAP inh 9.3, GPR151 ag 0.9 and FBW7 activator 0.7.
Screening O=C(Nc1nnc(N2CCCC2)s1)Nc1ccccc1F returned MITF primary -2.6, TEAD-YAP inh -73.7, GPR151 ag 0.1 and FBW7 activator 0.2.
For CCC(CC)C(=O)Nc1nnc(SCC(=O)NC2CCCC2)s1 the results were MITF primary 60.8*, TEAD-YAP inh 3.3, GPR151 ag 0.0, FBW7 activator -0.1, MITF inh conf 1.3 and AS interf ctr 11.2.
Cc1nn(C(=O)c2nn(C)cc2I)c(C)c1Cl was read as MITF primary 54.4*, TEAD-YAP inh 0.1, GPR151 ag 1.8, FBW7 activator 1.5, MITF inh conf 2.0 and AS interf ctr -0.9.
Screening CCC(C)NCCCOc1cccc(Br)c1 (stereo unspecified) returned MITF primary 79.7*, TEAD-YAP inh 2.5, GPR151 ag -0.2, FBW7 activator -0.5, MITF inh conf -6.6 and AS interf ctr 10.2.
Screening c1ccc(CN2CCC(NCc3ccccn3)CC2)cc1 returned MITF primary 61.6*, TEAD-YAP inh 4.4, GPR151 ag 0.4, FBW7 activator -0.1, MITF inh conf 8.7 and AS interf ctr 15.7.
`CN(C)CCN(C)Cc1ccccc1F` gave MITF primary 52.6*, TEAD-YAP inh -1.6, GPR151 ag 0.6, FBW7 activator -0.2, MITF inh conf -2.2 and AS interf ctr -2.4.
`CC(C)c1ccc(N2C(=O)NC(=O)/C(=C/c3ccc(O)c([N+](=O)[O-])c3)C2=O)cc1` gave MITF primary 3.0, TEAD-YAP inh 6.2, GPR151 ag -1.2 and FBW7 activator 0.5.
For CCNC(=O)c1ccc(-c2ccccc2)cc1 the results were MITF primary 1.1, TEAD-YAP inh -32.9, GPR151 ag -1.3 and FBW7 activator -0.1.
`COc1ccc(NC(=O)c2ccc(S(=O)(=O)N3CCc4ccccc4C3)cc2)c2ccccc12` gave MITF primary 17.5, TEAD-YAP inh -2.0, GPR151 ag 1.2 and FBW7 activator 0.1.
`NC(=O)CSc1ccc(-c2ccccn2)nn1` gave MITF primary 81.6*, TEAD-YAP inh -3.1, GPR151 ag -0.1, FBW7 activator -0.2, MITF inh conf 72.7* and AS interf ctr 94.1*.
For CCOC(=O)N1CCN(c2c(NC3CCCCCC3)c(=O)c2=O)CC1 the results were MITF primary 11.5, TEAD-YAP inh -6.2, GPR151 ag -0.8 and FBW7 activator 0.0.
Screening O=C1c2cccc3cccc(c23)C(=O)N1CCN1CCN(CCc2ccccc2)CC1 returned MITF primary 18.5, TEAD-YAP inh 0.3, GPR151 ag 0.0 and FBW7 activator -0.1.
`Cc1ccc(CN2CCC(C(=O)NC(C)C)CC2)cc1` gave MITF primary 64.7*, TEAD-YAP inh 8.1, GPR151 ag -0.9, FBW7 activator 0.3, MITF inh conf -5.5 and AS interf ctr -4.5.
Cc1ccc(C(=O)Cn2nnc(-c3ccc(N)cc3)n2)cc1 was read as MITF primary 73.0*, TEAD-YAP inh -0.3, GPR151 ag -1.4, FBW7 activator 0.1, MITF inh conf 15.6 and AS interf ctr 10.3.
For COc1ccc(C(=O)/C=C/Nc2ccc(C)cc2)cc1OC the results were MITF primary -5.9, TEAD-YAP inh 22.0, GPR151 ag 0.0 and FBW7 activator -0.2.
`CCn1nc(C)c(/C=N/NC(=O)c2nnn(-c3nonc3N)c2CN2CCOCC2)c1C` gave MITF primary 20.1, TEAD-YAP inh -4.5, GPR151 ag 1.4 and FBW7 activator 0.0.

High-throughput results (PubChem)
